# PI4K2A inh = blocks human PI4K2A kinase activity; purified PI4K2A, ADP-Glo luminescence, 1 h; stronger effect = lower value; activity change, negative = inhibition, % at 76.9 µM; 0.13% of 420,000 active; AID 1346378; in the data active = activity change below about -50%; inconclusive = mostly about -30% to -49%
#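 ADP-Glo luminescence measured ADP generated by PI4K2A enzyme (4 ug/mL before mixing) with 1.2 mM PI substrate (pre-mix) and 300 microM ATP (pre-mix). Tris pH7.5 buffer with MgCl2, Triton X-100; 1 h reaction at ambient temperature.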
# GLS inh = glutaminase GLS (human) inhibition; GLS enzymatic activity, qHTS titration; Potency, µM (series often up to 45.5 µM), most hits filed as inhibitors; 0.21% of 410,000 active
#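 Enzyme dispensed in phosphate buffer (45 mM, pH 8.2, 0.02% Tween-20), compounds pinned in, then 1 mM L-glutamine solution and the glutamate oxidase–HRP–Amplex Red mix added; fluorescence read immediately and again after 30 min at room temperature.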
# GCN5L2 inh = inhibitors of human GCN5L2 histone acetyltransferase; Q92830; GCN5L2 HAT assay, ThioGlo1 CoA-SH fluorescence; Potency, µM (titrated, usually from 58.9 µM), most hits filed as inhibitors; 0.21% of 390,000 active; AID 504327
#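 Free CoA generated was detected with ThioGlo1 (50uM) fluorescence at Ex340nm/Em540nm, read immediately and after 20 min at room temperature. Enzyme, 20 nM in HEPES pH 7.5 buffer, saw compounds 15 min before adding 75uM H3(1-25) peptide and 70uM acetyl-CoA.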
# PLK1 PBD block = blocks phosphopeptide binding to human PLK1 polo-box domain. P53350. Plk1 PBD binding of FITC phosphopeptide, fluorescence polarization. Potency, µM, actives largely listed as inhibitors. 2.8% of 360,000 active; also: series mostly up to about 57 µM; nearly all actives have a fitted effect of over 65% in size
# VDR inh = blocks the human vitamin D receptor. 0.93% of 400,000 active. Potency, µM, most hits filed as inhibitors. VDR-SRC2-3 peptide fluorescence polarization, 2 h. P11473
# Target sequence (P11473 whole entry, looked up): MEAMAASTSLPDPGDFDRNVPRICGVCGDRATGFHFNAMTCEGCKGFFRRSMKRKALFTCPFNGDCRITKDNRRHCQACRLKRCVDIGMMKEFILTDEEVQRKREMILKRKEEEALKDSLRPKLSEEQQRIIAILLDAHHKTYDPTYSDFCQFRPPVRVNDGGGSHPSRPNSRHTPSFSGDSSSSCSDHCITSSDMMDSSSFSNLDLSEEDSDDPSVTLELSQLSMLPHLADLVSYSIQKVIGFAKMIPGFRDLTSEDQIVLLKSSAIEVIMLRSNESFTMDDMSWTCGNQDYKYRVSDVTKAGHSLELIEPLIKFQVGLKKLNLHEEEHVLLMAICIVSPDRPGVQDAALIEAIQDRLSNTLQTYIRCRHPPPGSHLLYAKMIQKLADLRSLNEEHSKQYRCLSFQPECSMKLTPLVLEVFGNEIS
#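 Inhibition of the VDR/SRC2-3 peptide interaction is quantified by fluorescence polarization. Compounds (23 nl, pintool) incubate with the reagents for 2 hours at ambient room temperature.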
# Hits are given with their value; - = inactive; ? = inconclusive; . = no result shown; [ ] = remark or other dose. An excerpt weighted towards active compounds, which were near 3.1% of everything screened. Unless noted, calls follow the shape of the dose curve; as a rule, active = well fitted curve in the direction sought with a large enough effect; inconclusive = small, poorly fitted or top-dose-only effect, or another doubt; inactive = no such curve, though single readings can be large; an effect the other way counts as inactive or inconclusive.
SMILES,PI4K2A inh,GLS inh,GCN5L2 inh,PLK1 PBD block,VDR inh
S=c1[nH]nc(-c2ccc(Cl)cc2)n1-c1ccc(Cl)cc1,-,-,-,?,-
O=C(O)c1ccc(N/N=C/c2ccc(OC(=O)c3ccccc3Cl)cc2)cc1,-,?,-,29.9µM,-
CC(C)(C)C(=O)[C@@H]1[C@@H]2C(=O)N(C3CCCCC3)C(=O)[C@@H]2[C@H]2c3ccccc3C=CN12,-,.,-,27µM,-
CCCc1ccc(C2=Nn3c(nnc3C(C)C)SC2)cc1,-,?,-,10.6µM,79.4µM
CN(C)C=Nc1ccc(Cn2cnc3nc4ccc(Cl)cc4cc3c2=O)cc1,-,.,.,.,.
O=C(O)c1ccc(COc2ccc3ccccc3c2/C=C2/NC(=O)N(c3ccccc3)C2=O)cc1,-,-,-,-,-
CCOc1ccc2nc3c(cc2c1)CN(CCCO)C(=NCCOC)S3,-,-,-,11µM,-
COc1ccccc1CNc1nc2c(S(=O)(=O)c3ccccc3)nnn2c2ccc(Cl)cc12,-,-,25.1µM,.,-
Cn1c(=S)ccc2ccccc21,-,-,-,27µM,-
CN(CCO)c1ccc(C=NNc2ccc([N+](=O)[O-])cc2S(=O)(=O)Nc2ccccc2C(=O)O)cc1,-,11.2µM,?,21.2µM,79.4µM
COc1ccc(NC(=O)c2cc3ccccc3cc2OC)cc1,-,-,-,29.9µM,?
Cc1cc(S(=O)(=O)NCC(=O)O)ccc1F,-,-,-,21µM,-
Cc1c(C(=O)OCC(=O)Nc2c(C)n(C)n(-c3ccccc3)c2=O)cccc1[N+](=O)[O-],-,-,-,21µM,-
COc1ccc(CCNC(=O)c2ccc(Cn3c(=O)c4ccccc4n(Cc4cccc(Cl)c4)c3=O)cc2)cc1OC,-,-,-,.,-
CCOCCCNC(=S)NCCCNc1nc2c(C)cc(C)cc2cc1C#N,-,-,-,24µM,?
CNc1nc(-c2ccccc2)c(-c2ccccc2)s1,.,.,.,.,-
O=[N+]([O-])c1cccc(C=Nc2cccc3ccccc23)c1O,-,-,35µM,-,-
COc1ccc(OC)c(NC(=O)CCN2CC(C)CC(C)C2)c1 (stereo unspecified),-,-,-,24µM,-
Cc1ccc(C)c(C(=O)CSc2n[nH]c(C)n2)c1,-,-,-,?,?
Cn1cc(Br)c(C(=O)NC(=S)N2CCN(c3ccccn3)CC2)n1,-,-,-,-,-
Cn1cc(S(=O)(=O)N2CCCC2)cc1C(=O)Nc1ccc(F)cc1F,-,-,-,.,-
CC(NC(=O)Cn1nc(-c2ccccc2)c2ccccc2c1=O)c1ccccc1 (stereo unspecified),-,-,-,-,-
COc1ccc(-c2cnc(N)n2CC2CCCO2)cc1 (stereo unspecified),-,-,-,26.7µM,-
Cc1csc(NC(=O)c2nc3nccc(C)n3n2)n1,-,?,-,3.4µM,-
COc1cc2c(c(OC)c1)C(c1cccc(OC)c1OC)CC(=O)N2 (stereo unspecified),-,-,-,-,-
SMILES,PI4K2A inh,GLS inh,GCN5L2 inh,PLK1 PBD block,VDR inh
CCn1c(COc2ccccc2)nnc1SCC(=O)Nc1ccc(Oc2ccccc2)cc1,-,.,.,.,.
C[n+]1c(-c2ccccc2)cc2c(=Cc3ccc([N+](=O)[O-])cc3)c3ccccc3n21,?,10µM,.,2.12µM,?
N#Cc1nc(COc2ccccc2)oc1N1CCC(Cc2ccccc2)CC1,-,-,-,-,-
CCCCN=C1NN=C(c2ccc3c(c2)OCCO3)CS1,-,-,-,-,-
COc1ccccc1C=NN1C(=O)CSC1=S,-,-,.,-,-
CC(=O)c1ccc(NCCCN2CCC(C(O)(c3ccccc3)c3ccccc3)CC2)cc1,-,.,.,.,.
Cc1c(/C=N/Nc2ccc(F)cc2)c(O)n(C)c(=O)c1C#N,-,-,-,18.9µM,-
COCCNC(=O)C[C@H]1CC[C@H]2[C@@H](COc3ccc(NC(=O)Nc4cccc(F)c4)cc3C(=O)N2C)O1,-,.,.,.,.
Cc1ccc(C)c(NC(=S)NNc2ccc(F)cc2F)c1,-,-,-,?,10µM
O=C(c1c[nH]c(C(=O)C(Cl)(Cl)Cl)c1)c1c(F)cccc1F,-,?,-,5.3µM,?
CC1CCN(C(=S)c2ccc([N+](=O)[O-])cc2)CC1,-,-,-,24µM,?
CCN1/C(=C2\C(=O)N(C)C(=S)N2c2ccccc2)C=Cc2ccccc21,-,?,-,-,-
CC(=O)Nc1ccc(C=NNc2ccc(S(=O)(=O)Nc3ccccc3C(=O)O)cc2[N+](=O)[O-])cc1,-,?,?,21.2µM,?
Cc1occc1-c1nnc(SCC(=O)Nc2ccccn2)n1-c1ccccc1,-,.,.,.,.
S=C(c1ccc(-c2cccc(Cl)c2)o1)N1CCOCC1,-,-,-,19µM,?
COc1ccc(Cl)cc1-n1c(N)c(C(N)=O)sc1=S,-,-,-,11.9µM,79.4µM
COc1ccc2[nH]c3c(c2c1)CCN1C(=O)C(CC(=O)NCc2ccc(OC)c(OC)c2)C[C@H](C(=O)N2CCOCC2)[C@@]31CCC1CCCC1 (stereo partly specified),-,-,-,18.9µM,?
CC(=O)Oc1ccc(/C=C2\N=C(C3CCCCC3)OC2=O)cc1,-,-,-,-,79µM
O=C(O)c1ccc(N/N=C/c2ccc(-c3ccccc3)cc2)cc1,-,-,?,26.7µM,-
S=c1[nH]c2cc(Cl)ccc2s1,-,-,-,1.9µM,-
C(=C\c1ccccc1)/C=N/Nc1nncc(-c2ccccc2)n1,.,.,-,.,.
CCOc1ccc(C(c2c(C)[nH][nH]c2=O)c2c(C)[nH][nH]c2=O)cc1OC,-,-,-,?,-
CCCC[C@]12Cc3cc(OC)c(OC)cc3C(O1)C1=C(O2)C(=O)c2ccccc2C1=O,.,.,-[12.7 µM],.,.
Cc1c(NC(=O)C2CCCN(S(=O)(=O)c3cccc4ccccc34)C2)c(=O)n(-c2ccccc2)n1C (stereo unspecified),-,.,.,.,.
O=C(CN1C(=O)CSC1=O)Nc1ccc(F)c(F)c1F,-,-,-,24µM,-
Cc1[nH][nH]c(=O)c1C(c1ccc(Cl)cc1)c1c(C)[nH][nH]c1=O,-,-,-,29.9µM,-
CC(=O)N(CC(O)CN(C(C)=O)c1c(I)c(C(=O)NC[C@@H](O)CO)c(I)c(C(=O)NC[C@@H](O)CO)c1I)c1c(I)c(C(=O)NC[C@@H](O)CO)c(I)c(C(=O)NC[C@@H](O)CO)c1I,.,?,-,.,-
Cc1ccc(O)c(N=Cc2cc(Cc3ccccc3)cc([N+](=O)[O-])c2O)c1,?,11µM,-,?,-
CSCc1cc(N2CCCC2)nc(-c2ccccc2)n1,-,-,-,-,-
Cc1cc2nc(CSc3ccccc3)cc(=O)n2[nH]1,-,-,-,21.2µM,-
